Sm TGR inh: blocks Schistosoma mansoni thioredoxin glutathione reductase; Q962Y6; AID 485364; Potency, µM (top dose mostly 114 µM), for inactives: top-dose activity change, negative = inhibition, usual class: inhibitors; purified TGR, DTNB reduction, TNB absorbance 405 nm; hit rate 3% among 360,000; active = well fitted inhibition curve with a large enough effect; inconclusive = small, poorly fitted or top-dose-only effect; inactive = no such curve, though single readings can be large or run the other way; also: % is scaled to controls: 0 for no effect and ±100 for the full control effect; nearly all actives have a fitted effect of over 60% in size
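TGR 20 nM + NADPH 100 uM (dispensed conc.), cpd preinc 15 min RT; start with NADPH (500 uM addition) then DTNB (15 mM addition). Kinetic TNB absorbance, 405 nm filter. Four-parameter Hill fit across titration.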
SARS PLP yeast: SARS-CoV PLP inhibition in yeast; S. cerevisiae expressing SARS-CoV PLpro, growth rescue; Potency, µM (doses to about 32.9 µM), for the others: top-dose activity, positive = growth rescue, actives largely listed as activators; hit rate 0.19% among 330,000; calls by dose curve; also: 0% is about no effect; nearly all actives have a fitted effect of over 55% in size
* hit, by the source's call; ? = inconclusive; . = no result shown; ! = a repeat was not active. Sampled rows, rich in hits. Any-hit rate of the full collection: about 3%. Potency is read from the fitted curve at half-maximal effect.

SMILES	Sm TGR inh	SARS PLP yeast
O=C(c1ccccc1)N(Cc1ccco1)Cc1cccs1	-3%	.
Cc1ccc(-c2nn(-c3ccc(F)cc3)c3c2cnc2cc(F)c(F)cc23)cc1	-1%	.
Cn1c(Cc2ccccc2)nnc1SCC(=O)NC1CCCCC1	-18%	4%
CCOc1ccc(N/C(=C(/C(Cl)=C(Cl)Cl)[N+](=O)[O-])n2cncn2)cc1	11µM*	-2%
CCCOc1ccc(/C=C/C(=O)Nc2sc3c(c2C(=O)OCC)CCC(C)C3)cc1OC (stereo not drawn)	-1%	.
CCOC(=O)c1cc(-c2ccco2)nc2c1c(C)nn2CCC#N	4µM*	-3%
CCN(CC)S(=O)(=O)c1ccc(OC)c(NC(=O)/C=C/c2ccco2)c1	3.2µM*	1%
CCOc1ccc(NC(=O)c2nnn(-c3ccc(F)c(Cl)c3)c2C)cc1	2%	.
O=C(NC1CCCC1)C(c1ccc(F)cc1)N(Cc1ccc(Cl)cc1)C(=O)CCl (stereo not drawn)	2.8µM*	-10%
Cc1cccc(N2CCN(C(=O)c3cc4c(=O)oc5ccccc5c4s3)CC2)c1C	0%	.
Cc1c(C(O)CN2CCN(Cc3ccc4c(c3)OCO4)CC2)c2ccccc2n1C (stereo not drawn)	28µM*	-2%
Cc1ccc(CN2CCN(CCCc3ccccc3)CC2CCO)cc1 (stereo not drawn)	-1%	1%
S=C(Nc1ccc(N2CCOCC2)cc1)Nc1ccc2snnc2c1	35µM*	-5%
COc1ccc(CCN(C)Cc2ccncc2)cc1OC	-9%	5%
Cc1ccc(C#CC[N+]2(C)CCCCC2)cc1	1%	1%
CCc1ccc(CN(Cc2cn[nH]c2-c2ccc(OC)cc2)C(=O)Nc2ccc(C)c(F)c2)cc1	23%	.
O=C1CCN(CCc2ccccc2)CCN1[C@H](CSc1ccc(Br)cc1)c1ccccc1	?	3%
Cc1ccc(CNC(=O)c2sc3nc4n(c(=O)c3c2C)CCCC4)cc1	56µM*	.
CCOC(=O)c1c(NC(=O)c2ccc(OCC)c(Br)c2)sc2c1CCCC2	2%	.
Cc1ccc(Sc2c(C)nn(C(=O)COc3ccccc3)c2C)cc1	3%	.
O=[N+]([O-])c1ccc(Cl)c(-c2ccc(/C=N/c3c(-c4ccco4)nc4ccccn34)o2)c1	-7%	7%
Cn1c(SCC(=O)N/N=C/C=C/c2ccco2)nc2ccccc21	22µM*	8%
O=C(NNc1ccccc1[N+](=O)[O-])Nc1ccc(Cl)c(Cl)c1	-7%	-19%
COc1ccc(CNC(=O)c2ccc(-c3nc(CSc4ccc(C)cc4)c(C)o3)cc2)cc1OC	0%	.
COC(=O)c1c(NC(=O)CN(C)CC(=O)Nc2ccc(C)cc2)sc2c1CCC(C)C2 (stereo not drawn)	10%	2%
SMILES	Sm TGR inh	SARS PLP yeast
CCOc1ccc(OCC)c(NS(=O)(=O)c2cc(-c3onc(C)c3C)ccc2OC)c1	16%	.
CCCN1C(=O)C(Cc2nc3ccccc3c(=O)n2-c2ccc(OC)cc2)c2cc(C)ccc21 (stereo not drawn)	-1%	.
CC1(C)Cc2c(sc3[nH]c(=S)n(Cc4ccco4)c(=O)c23)CO1	-24%	8%
O=C(CSc1nnc(-c2ccccc2)n1Cc1ccco1)Nc1ccc2c(c1)OCCO2	35µM*	2%
c1coc(C2Nc3ccccc3C3OCCC23)c1 (stereo not drawn)	-6%	-5%
CCN(CC)CCCNC(=O)c1cn(CC)c2ccc(S(=O)(=O)N3CCC(C)CC3)cc2c1=O	2%	.
Cc1ccc(S(=O)(=O)c2nc(S(=O)(=O)c3ccc(C)cc3)c(NCc3ccco3)s2)cc1	-34%	3%
CN(C(=O)c1ccc(NC(=O)C2CCCN(C(=O)OC(C)(C)C)C2)cc1)C1CCCCC1 (stereo not drawn)	.	3%
Cn1c(=O)c(C(=O)CCl)c(N)n(Cc2ccccc2)c1=O	7.1µM*	-22%
CC1=C(C(=O)NCc2cccc(F)c2)C2(CCCCC2)OC1=O	-14%	.
Nc1ccccc1SC1CC(=O)N(c2ccc3c(c2)OCO3)C1=O (stereo not drawn)	-1%	1%
COc1ccc(N(CC(=O)NCCSCc2ccco2)S(=O)(=O)c2ccccc2)cc1OC	-7%	-2%
CCN(Cc1ccncc1)Cc1c(O)ccc2ccccc12	0.71µM*	-1%
Cc1ccoc1C(=O)NCCCNC(=O)c1occc1C	45µM*	3%
COc1ccc2nc(N3C(=O)C(O)=C(C(=O)c4ccco4)C3c3ccc(C)o3)sc2c1 (stereo not drawn)	32µM*	-6%
O=C(CCOc1ccccc1)N(Cc1cccnc1)c1nc2ccc(F)cc2s1	4µM*	.
COc1cccc(/C=C/c2nc(C#N)c(N3CCCCC3)o2)c1	2%	.
CC(=O)Nc1nonc1-c1nnc(SCC(=O)Nc2ccc(C)cc2C)n1C	-2%	.
Cc1ccc(-n2c(SCc3ccccc3F)nc3[nH]ncc3c2=O)cc1Cl	16%	.
O=[N+]([O-])c1cc(S(=O)(=O)NCCCN2CCOCC2)ccc1Cl	45µM*	-2%
CCN(Cc1ccccc1)C(c1cc2cc(C)cc(C)c2[nH]c1=O)c1nnnn1CCOC (stereo not drawn)	0%	1%
CCN(CC(=O)Nc1ccc(NC(C)=O)cc1)Cc1c(O)ccc2cc(Br)ccc12	0.79µM*	-15%
COc1ccc(-c2nc3cc(NC(=O)COc4ccccc4C)ccc3o2)cc1	-7%	.
CCC1=C(c2ccc(C)cc2)S(=O)(=O)N=C1N1CCC(C(=O)NCCc2cccc(OC)c2)CC1	5%	.
Cc1ccc(S(=O)(=O)N2CCCCC2C(=O)NCc2ccco2)cc1 (stereo not drawn)	20µM*	-1%
SMILES	Sm TGR inh	SARS PLP yeast
CC(=O)c1ccc(NS(=O)(=O)c2ccc(-n3cccn3)cc2)cc1	-9%	.
CCC1=Nc2cc(C(=O)N3CCC(C)CC3)ccc2Sc2ccc(C)cc21	-2%	.
O=C(O)c1ccccc1Nc1ccc([N+](=O)[O-])cc1	0%	-12%
CCC(=O)N1CCc2cc(S(=O)(=O)NC(Cc3ccccc3)C(=O)Nc3cccc(OC)c3)ccc21 (stereo not drawn)	-2%	.
O=C(C1=C[C@@H](c2csc3ccccc23)C[C@@H](OCCCCO)O1)N1CCN(Cc2ccc3c(c2)OCO3)CC1	-10%	-1%
O=[N+]([O-])c1ccc(S(=O)(=O)NNC(=S)NCCc2ccccc2)cc1	1.8µM*	3%
COc1ccc(NC(=O)CSc2nncc3ccccc23)cc1	12%	-4%
CCc1nc(N2CCOCC2)c(C#N)c2c1CCCC2	-5%	1%
CCN1CCN(Cc2c(O)ccc3oc(C)c(C(=O)Nc4cccc(C(F)(F)F)c4)c23)CC1	4%	.
COc1ccc2oc(-c3cccc(NC(=O)c4sc5c([N+](=O)[O-])cccc5c4Cl)c3)nc2c1	-7%	.
CC1(OC(=O)c2ccc(Cl)nc2)C(=O)C=C2C=C3CCCN3C=C2C1=O (stereo not drawn)	35µM*	-3%
CC(=O)N1CCC2(CC1)OC(=O)C(C)=C2C(=O)Nc1cc(C)ccc1C	-1%	.
O=C(CCl)NCc1c(Cl)cccc1-n1cccc1	32µM*	9%
CCC(CC)C1=NN2C(=N)/C(=C/c3ccc(OC(=O)c4ccco4)cc3)C(=O)N=C2S1	-20%	-17%
O=S(=O)(c1ccc(F)cc1)c1nc(-c2ccc(F)cc2)oc1NCCN1CCOCC1	-35%	-3%

Screens: PubChem, National Center for Advancing Translational Sciences (NCATS)
